Laboratory results reported in PubChem BioAssay.
The source made the active and inactive calls.

Assay: yeast growth modulation, basal conditions, primary screen, YJM789 clinical isolate, OD600, 24 h (AID 1089);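 also: growth of clinical yeast isolate S. cerevisiae YJM 789 seeded 1000 cells per well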
Conditions: S. cerevisiae YJM789 growth, higher = more signal, called active from +8 up or from −8 down
Also: test concentration not given here.

z-score, inactive:
C=CCC(OC(C)=O)[C@@H]1[C@@H](N(Cc2cccc3ccccc23)C(=O)Cc2ccc(F)cc2)c2cc(OCCCO)ccc2N1C(=O)Cc1ccc(OC)cc1 (some centres undefined) -1.18
O=C1O[C@H](c2ccccc2)[C@H](c2ccccc2)N2[C@H]1[C@@H](C(=O)N1CCN(c3ncccn3)CC1)[C@]1(C(=O)Nc3ccc(C#CCCO)cc31)[C@H]2c1ccccc1OCCO 1.36
COC(=O)[C@@]1(Cc2ccccc2)[C@H]2c3cc(C(=O)N4CCCC4)n(CCO)c3C[C@H]2CN1C(=O)c1ccccc1 -0.598
COCCCNC(=O)[C@@]1(Cc2ccccc2I)c2ccccc2C(=O)N(Cc2ccccc2Cl)[C@H]1c1ccc(CO)cc1 -2.1

Assay: fission yeast growth modulation, primary screen, strain 972, OD600, 24 h, no modulator (AID 1090);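 also: basal condition with compound alone and no growth modifier present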
Conditions: S. pombe 972 growth, higher = more signal, called active from +8 up or from −8 down

z-score, inactive:
COC(=O)[C@@]1(Cc2ccc(OC)cc2)[C@H]2c3cc(C(=O)N(C)C)n(Cc4cc(C)n(C)n4)c3C[C@H]2CN1C(=O)c1ccccc1 0.134
O=C(NCc1ccccc1)[C@]1(Cc2ccccc2)N=C(c2ccc(OCCCO)cc2)O[C@@H]1c1ccccc1 1.26
[N-]=[N+]=NCc1ccccc1[C@H]1OC(c2ccc(OCCCO)cc2)=N[C@@]1(Cc1ccccc1N=[N+]=[N-])C(=O)N1CCCCC1 0.763
COCCOC(=O)N1C(=O)[C@@]2(c3ccccc31)[C@H](c1ccc(OCCO)cc1)N1[C@H](c3ccccc3)[C@H](c3ccccc3)OC(=O)[C@H]1[C@@H]2C(=O)NC[C@H](O)c1ccccc1 0.892
COc1ccc(C(=O)Nc2ccc3c(c2)[C@]2(O[C@@H](CCO)[C@H]([Si](C)(C)c4ccc(OC)cc4)[C@H]2C)C(=O)N3Cc2ccccc2)cc1 -3.28
CN(C)C(=O)[C@]1(Cc2ccccc2N=[N+]=[N-])N=C(c2ccc(OCCCO)cc2)O[C@@H]1c1ccccc1CN=[N+]=[N-] -0.393
COCCOC(=O)N1C(=O)[C@@]2(c3cc(C#Cc4ccc(OC)cc4)ccc31)[C@H](C(=O)N1CCc3cc(OC)c(OC)cc3C1)[C@H]1C(=O)O[C@H](c3ccccc3)[C@H](c3ccccc3)N1[C@@H]2c1ccc(O)cc1 1.71
COc1ccc(C#Cc2ccc3c(c2)[C@]2(C(=O)N3)[C@H](C(N)=O)[C@H]3C(=O)O[C@H](c4ccccc4)[C@H](c4ccccc4)N3[C@@H]2c2ccc(O)cc2)cc1 0.107
COc1ccc([Si](C)(C)[C@@H]2[C@@H](CCO)O[C@]3(C(=O)N(Cc4ccccc4)c4ccc(N5C(=O)COc6ccccc65)cc43)[C@H]2C)cc1 0.504
CC(C)(C)OC(=O)CC[C@@]1(C(=O)N2CCCCC2)N=C(c2ccc(OCCCO)cc2)O[C@@H]1c1ccccc1CN=[N+]=[N-] -0.689
CC(C)C(CO)N1C(=O)[C@@H]2[C@H]3C(=O)OCC=C[C@H]3OC23C=CCN(CCN2CCOCC2)C(=O)[C@@H]13 (some centres undefined) 0.0729
CN1C(=O)C2C=CC(C(O)c3cccc4ccccc34)N(NC(=O)OC(C)(C)C)C2C1=O (centres undefined) -0.397
COCCOC(=O)N1C(=O)[C@@]2(c3cc(C#Cc4ccc(OC)cc4)ccc31)[C@H](C(=O)N1CCc3cc(OC)c(OC)cc3C1)[C@H]1C(=O)O[C@H](c3ccccc3)[C@H](c3ccccc3)N1[C@@H]2c1ccc(OCCO)cc1 1.36
CCOC(=O)C1=CC[C@@H](c2ccccc2)N(S(=O)(=O)c2ccc(C)cc2)[C@H]1C=C(C)C 2.76
C[N+](C)(C)CCCC[C@@H]1NC(=O)[C@H]2C[C@@H](C(=O)NCCCCCCN)[C@@H](c3cccc(OCCO)c3)N2C1=O -0.87
COC(=O)C(CC#Cc1ccc2c(c1)[C@]1(C(=O)N2)[C@H](c2ccc(O)cc2)N2[C@H](c3ccccc3)[C@H](c3ccccc3)OC(=O)[C@H]2[C@@H]1C(N)=O)C(=O)OC -0.55
CCOc1cc(C(O)C2C=CC3C(=O)NC(=O)C3N2Nc2ccccn2)ccc1O (centres undefined) 1.33
C[N+](C)(C)CCCCCCNC(=O)[C@@H]1C[C@@H]2C(=O)NCC(=O)N2[C@@H]1c1cccc(OCCO)c1 0.0641
O=C1c2ccccc2C(=O)C2CC([C@H]3Oc4ccccc4S(=O)(=O)N4CCC[C@@H]34)=CCC12 (some centres undefined) -0.717
CCCc1cc2c(n1Cc1ccc(OC)cc1)C(C)C1CN(C(=O)c3ccccc3)C(C)(C(=O)OC)C21 (centres undefined) 0.815
